# Measurements: the antibiotic and cytotoxicity screens of Wong et al. (2023)
# Hit rate of the full screen: of about 39,000 compounds, about 3,300 (8.5%) were called active. The entries come from a sample that favours actives as a whole.
# Tested on: HepG2
# Experiment: cytotoxicity call (relative viability < 0.9)
# Conditions: 10 µM
row,SMILES,cytotoxicity call
1,C[C@@H]1CN([C@H](C)CO)C(=O)Cc2cc(NC(=O)Nc3ccc4c(c3)OCO4)ccc2O[C@H]1CN(C)S(=O)(=O)c1cn(C)cn1,inactive
2,Cc1noc(C)c1S(=O)(=O)Nc1cccc2c1O[C@@H](CN(C)S(C)(=O)=O)[C@@H](C)CN([C@@H](C)CO)C2=O,active
3,C[C@@H]1CN([C@@H](C)CO)S(=O)(=O)c2ccc(C#Cc3ccncc3)cc2O[C@H]1CN(C)C(=O)C1CCCCC1,active
4,CC(C)CC#Cc1ccc2c(c1)O[C@@H](CN(C)C(=O)NC1CCCC1)[C@H](C)CN([C@@H](C)CO)S2(=O)=O,inactive
5,COc1ccc(NC(=O)Nc2ccc3c(c2)CC(=O)N([C@@H](C)CO)C[C@@H](C)[C@@H](CN(C)Cc2ccc(Cl)c(Cl)c2)O3)cc1,active
6,C[C@H]1CN([C@@H](C)CO)C(=O)Cc2cc(NC(=O)C3CC3)ccc2O[C@H]1CN(C)C(=O)Nc1ccccc1,inactive
7,C[C@@H]1CN([C@@H](C)CO)C(=O)c2cc(NS(=O)(=O)c3ccccc3)ccc2O[C@@H](C)CCCCO[C@@H]1CN(C)Cc1ccc(C(F)(F)F)cc1,inactive
8,Cc1cccc(C(=O)NN)c1,inactive
9,CN(C)CCCNC(=O)C[C@@H]1CC[C@@H]2[C@H](COc3ccc(NC(=O)c4ccccc4F)cc3C(=O)N2C)O1,inactive
10,COc1ccc([Si](C)(C)[C@@H]2[C@@H](CC(=O)N(CCO)Cc3ccccc3)O[C@]3(C(=O)N(Cc4ccc(N5C(=O)c6cccc7cccc5c67)cc4)c4ccccc43)[C@H]2C)cc1,active
11,COc1ccc(S(=O)(=O)N(C)C[C@@H]2OCCCC[C@@H](C)Oc3ccc(NC(=O)NC4CCCCC4)cc3C(=O)N([C@H](C)CO)C[C@H]2C)cc1,active
12,Cc1ccc(S(=O)(=O)Nc2ccc3c(c2)CC(=O)N([C@@H](C)CO)C[C@H](C)[C@@H](CN(C)S(=O)(=O)c2ccccc2)O3)cc1,inactive
13,COc1ccc(CN(C)C[C@H]2OCCCC[C@H](C)Oc3ccc(NS(=O)(=O)c4ccc(F)cc4)cc3C(=O)N([C@@H](C)CO)C[C@@H]2C)cc1,inactive
14,COc1cccc2c1C(=O)c1c(O)c3c(c(O)c1C2=O)CC(O)(C(=O)CO)CC3OC1CC(N)C(O)C(C)O1 (stereo unspecified) [listing 2 of 2 here],active
15,O=S1(=O)C[C@H](NCc2cccnc2)[C@@H](O)C1,inactive
16,Cc1ccc(S(=O)(=O)Nc2ccc3c(c2)C(=O)N([C@@H](C)CO)C[C@@H](C)[C@H](CN(C)Cc2ccc(Oc4ccccc4)cc2)O3)cc1,inactive
17,C[C@@H]1CN([C@H](C)CO)C(=O)c2cccc(N(C)C)c2O[C@@H]1CN(C)S(C)(=O)=O,inactive
18,C[C@H]1CN([C@@H](C)CO)C(=O)c2cccc(NS(=O)(=O)c3ccccc3)c2O[C@@H]1CN(C)Cc1ccc(-c2ccccc2)cc1,inactive
19,C[N+](C)(C)CC(O)CC(=O)[O-] (stereo unspecified),active
20,CCCC(=O)Nc1ccc(-c2nc3cc(C(C)C)ccc3o2)cc1,inactive
21,C[C@@H]1CCCCO[C@H](CN(C)C(=O)Nc2ccc(F)cc2)[C@H](C)CN([C@H](C)CO)C(=O)c2cc(NS(=O)(=O)c3ccccc3)ccc2O1,inactive
22,CNCCCN1c2ccccc2CCc2ccccc21.Cl,active

row,SMILES,cytotoxicity call
1,O=C(C[C@@H]1CC[C@H]2[C@@H](COC[C@H](O)CN2C(=O)c2ccccn2)O1)NC1CCC1,inactive
2,C=C(C)COc1ccc([N+](=O)[O-])cc1,inactive
3,C[C@@H]1CCCCO[C@H](CN(C)C(=O)Nc2ccccc2)[C@@H](C)CN([C@H](C)CO)C(=O)c2cc(NS(=O)(=O)c3ccc(Cl)cc3)ccc2O1,inactive
4,C[C@H]1CN([C@@H](C)CO)C(=O)c2cccc(NC(=O)Nc3cccc4ccccc34)c2O[C@H]1CN(C)S(=O)(=O)c1ccc(F)cc1,inactive
5,O=C(C[C@@H]1CC[C@H]2[C@@H](COC[C@@H](O)CN2C(=O)c2cnccn2)O1)NCc1ccc(Oc2ccccc2)cc1,inactive
6,COc1ccccc1C#Cc1cnc2c(c1)C(=O)N([C@@H](C)CO)C[C@H](C)[C@@H](CN(C)C(=O)CN(C)C)O2,inactive
7,C[C@@H]1CN([C@@H](C)CO)C(=O)c2cc(NC(=O)Nc3cccc4ccccc34)ccc2O[C@@H]1CN(C)C(=O)Nc1ccccc1,inactive
8,C[C@H]1CN([C@@H](C)CO)C(=O)c2cccc(NS(C)(=O)=O)c2O[C@@H]1CN(C)C(=O)Nc1ccc(F)cc1,inactive
9,C[C@@H]1CN([C@@H](C)CO)C(=O)c2cc(NC(=O)Nc3ccc(C(F)(F)F)cc3)ccc2O[C@@H](C)CCCCO[C@H]1CN(C)CC1CCCCC1,inactive
10,O=C(C[C@H]1C=C[C@H](NC(=O)Cc2ccccn2)[C@@H](CO)O1)NCCCN1CCOCC1,inactive
11,COc1ccc(S(=O)(=O)N(C)C[C@@H]2Oc3ccc(NC(=O)Nc4ccc(Cl)c(Cl)c4)cc3CC(=O)N([C@@H](C)CO)C[C@@H]2C)cc1Cl,active
12,C[C@@H]1CN([C@@H](C)CO)C(=O)c2cc(NC(=O)Nc3ccc(C(F)(F)F)cc3)ccc2O[C@@H]1CN(C)S(C)(=O)=O,inactive
13,C[C@H](CO)N1C[C@H](C)[C@H](CN(C)C(=O)Nc2ccc(C(F)(F)F)cc2)OCCCC[C@H](C)Oc2ccc(NS(=O)(=O)c3ccccc3)cc2C1=O,inactive
14,Cc1ccc(S(=O)(=O)N(C)C[C@@H]2Oc3c(NC(=O)C4CCOCC4)cccc3C(=O)N([C@@H](C)CO)C[C@@H]2C)cc1,inactive
15,CC(C)NC(=O)Nc1ccc2c(c1)C(=O)N([C@H](C)CO)C[C@@H](C)[C@H](CN(C)S(=O)(=O)c1ccccc1)O2,inactive
16,C[C@@H]1CCCCO[C@@H](CN(C)CC2CC2)[C@H](C)CN([C@@H](C)CO)C(=O)c2cc(NC(=O)Nc3ccccc3)ccc2O1,inactive
17,CCOC(=O)c1c(CN2CCN(c3ccccc3)CC2)n(-c2ccccc2)c2cc(Br)c(O)cc12,inactive
18,C[C@H]1CN([C@@H](C)CO)C(=O)Cc2cc(NC(=O)CCC(F)(F)F)ccc2O[C@H]1CN(C)Cc1ccc(Oc2ccccc2)cc1,inactive
19,Cc1ccc(S(=O)(=O)Nc2cccc3c2O[C@@H](CN(C)CC2CC2)[C@@H](C)CN([C@@H](C)CO)C3=O)cc1,inactive
20,Cc1noc(C)c1NC(=O)N(C)C[C@@H]1OCCCC[C@@H](C)Oc2ccc(NC(=O)NC3CCCCC3)cc2C(=O)N([C@H](C)CO)C[C@@H]1C,inactive
21,C[C@@H]1CN([C@@H](C)CO)C(=O)c2cc(NC(=O)NC3CCCCC3)ccc2O[C@@H](C)CCCCO[C@H]1CN(C)Cc1ccncc1,inactive
22,CC(=O)N(O)CCC[C@H]1NC(=O)CNC(=O)CNC(=O)CNC(=O)[C@@H](CCCN(O)C(C)=O)NC(=O)[C@@H](CCCN(O)C(C)=O)NC1=O,inactive

row,SMILES,cytotoxicity call
1,C[C@@H]1CN([C@H](C)CO)C(=O)Cc2cc(NS(=O)(=O)c3ccccc3)ccc2O[C@@H]1CN(C)Cc1ccc(-c2ccccc2)cc1,inactive
2,C[C@@H]1CN([C@@H](C)CO)C(=O)c2cc(NC(=O)Nc3ccc(C(F)(F)F)cc3)ccc2O[C@@H]1CN(C)C(=O)Nc1cccc2ccccc12,inactive
3,COc1cccc2c1C(=O)c1c(O)c3c(c(O)c1C2=O)CC(O)(C(=O)CO)CC3OC1CC(N)C(O)C(C)O1 (stereo unspecified) [listing 1 of 2 here],active
4,COc1ccc(CN(C)C[C@H]2OCCCC[C@H](C)Oc3ccc(NC(=O)Nc4ccc(C(F)(F)F)cc4)cc3C(=O)N([C@@H](C)CO)C[C@@H]2C)cc1,active
5,C[C@@H]1CCCCO[C@H](CN(C)Cc2ccc(C(F)(F)F)cc2)[C@@H](C)CN([C@H](C)CO)C(=O)c2cc(NC(=O)c3ccccc3)ccc2O1,inactive
6,O=C(CN1CCOCC1)NCC[C@H]1CC[C@@H](NC(=O)Cc2ccccn2)[C@@H](CO)O1,inactive
7,C[C@H]1CCCCO[C@H](CN(C)C(=O)C2CCCCC2)[C@@H](C)CN([C@@H](C)CO)C(=O)c2cc(NC(=O)Nc3ccc(C(F)(F)F)cc3)ccc2O1,inactive
8,CN(C)C(=O)c1ccc(-c2ccc3n(c2=O)C[C@@H]2[C@@H](CO)[C@H](C(=O)NCCc4ccccc4)N[C@H]32)cc1,inactive
9,C[C@@H]1CCCCO[C@H](CN(C)C(=O)Nc2ccc(C(F)(F)F)cc2)[C@@H](C)CN([C@H](C)CO)C(=O)c2cc(NC(=O)c3ccncc3)ccc2O1,inactive
10,C[C@@H]1CCCCO[C@@H](CN(C)Cc2ccc3c(c2)OCO3)[C@@H](C)CN([C@H](C)CO)C(=O)c2cc(NS(=O)(=O)c3ccc(Cl)cc3)ccc2O1,active
11,C[C@@H]1CN([C@@H](C)CO)C(=O)Cc2cc(NC(=O)Nc3cccc4ccccc34)ccc2O[C@@H]1CN(C)CC1CCCCC1,active
12,Cc1noc(C)c1NC(=O)N(C)C[C@H]1OCCCC[C@H](C)Oc2ccc(NC(=O)c3ccccc3)cc2C(=O)N([C@H](C)CO)C[C@@H]1C,inactive
13,CO[C@@H]1CN(C)C(=O)c2ccc(NS(=O)(=O)c3cn(C)cn3)cc2OC[C@@H](C)N(Cc2cccc(F)c2)C[C@@H]1C,inactive
14,C[C@@H]1CN([C@H](C)CO)C(=O)CCCn2nncc2CO[C@H]1CN(C)C(=O)Nc1ccc(C(C)(C)C)cc1,inactive
15,Cc1noc(C)c1S(=O)(=O)N(C)C[C@H]1Oc2ccc(NC(=O)Cn3cnnn3)cc2C(=O)N([C@H](C)CO)C[C@H]1C,inactive
16,Cc1noc(C)c1NC(=O)Nc1ccc2c(c1)CC(=O)N([C@@H](C)CO)C[C@H](C)[C@@H](CN(C)Cc1ccc(Oc3ccccc3)cc1)O2,inactive
17,C[C@@H]1CCCCO[C@H](CN(C)C(=O)C2CCCCC2)[C@@H](C)CN([C@@H](C)CO)C(=O)c2cc(NC(=O)CCC(F)(F)F)ccc2O1,inactive
18,CC(=O)[C@@]12C=CCC[C@@H]1C[C@@H](C(=O)Nc1c(C)cccc1Cl)N2C(=O)c1nc(C)oc1C(F)(F)F,inactive
19,C[C@H]1CN([C@@H](C)CO)C(=O)c2cccc(NS(=O)(=O)c3ccc(Cl)cc3)c2O[C@@H]1CN(C)C(=O)Nc1ccc(C(F)(F)F)cc1,inactive
20,O=C(O)[C@H]1Cc2ccccc2CN1,inactive
21,COc1ccc([C@H]([C@H](Cc2ccccc2)OC(C)=O)N(C[C@H](/C=C/c2ccccc2)OC(C)=O)[C@@H](Cc2ccccc2)C(OC)OC)cc1,inactive
22,C/C(=C\C(=O)OCCCCCCCCC(=O)O)C[C@@H]1OC[C@H](C[C@@H]2O[C@H]2[C@@H](C)[C@H](C)O)[C@@H](O)[C@H]1O,inactive
